According to PubChem BioAssay:
For some of these results: Potency and affinity values are given separately. Calls of active or inactive are those of the source.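 How the source made its calls, unless noted: active means primary screen active and over 50% activation in each of two duplicate runs; inactive means the rest.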

Key:
[1] = tested on: TRPC4 beta (transient receptor potential cation channel C4), mouse; experiment: TRPC4 cation channel opening, retest – cell-based, Fluo4 calcium, HEK293 TRPC4beta/mu-opioid, duplicates, 10 µM, confirmation (AID 2426;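 active means fluorescence ratio normalized to control raised more than 50% in primary screen plus both repeat runs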); conditions: Fluo4 calcium fluorescence, at 10 µM; active compounds read high
[2] = tested on: transient receptor potential cation channel C4 beta (TRPC4), mouse; experiment: TRPC4 cation channel opening, second retest – cell-based, second round, Fluo4, HEK293 TRPC4beta/mu-opioid, 1 µM, confirmation (AID 2461); conditions: Fluo4 calcium fluorescence, at 1 µM; active compounds read high
[3] = tested on: TRPC4 (transient receptor potential cation channel C4 beta), mouse; experiment: potentiation of DAMGO EC20 TRPC4 response – cell-based, second round, Fluo-4, HEK293 TRPC4beta/mu-opioid, 1 µM, confirmation (AID 2554;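 active means primary screen hit whose fluorescence ratio, in both repeats, exceeds the weak agonist control mean by 3 SD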); conditions: DAMGO EC20, Fluo-4 calcium flux, at 1 µM; active compounds read high
[4] = tested on: TRPC4 beta (transient receptor potential cation channel C4), mouse; experiment: potentiation of DAMGO EC20 TRPC4 response – cell-based, Fluo-4, HEK293 TRPC4beta/mu-opioid, confirmation (AID 2555;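 active means primary screen hit whose calcium fluorescence ratio, in both repeats, exceeds the weak agonist control mean by 3 SD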); conditions: DAMGO EC20, Fluo-4 calcium flux, at 10 µM; active compounds read high
[5] = target: Short transient receptor potential channel 4 (Mus musculus) (UniProt Q9QUQ5); experiment: blockers of DAMGO-evoked TRPC4 calcium flux – cell-based, Fluo4, HEK293 TRPC4beta/mu-opioid, confirmation (AID 2636;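 active means calcium signal cut by more than 3 SD below the full-agonist control yet still positive, in both repeats and the earlier primary screen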); conditions: at 10 µM; active compounds read high
[6] = target: Short transient receptor potential channel 4 (Mus musculus) (UniProt Q9QUQ5); experiment: blockers of DAMGO-evoked TRPC4 calcium flux – cell-based, second round, Fluo4, HEK293 TRPC4beta/mu-opioid, 1 µM, confirmation (AID 2637;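 active means calcium signal ratio cut to more than 3 SD under the fully stimulated control mean yet still positive, in both repeats and the primary screen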); conditions: at 1 µM; active compounds read high
[7] = target: Short transient receptor potential channel 4 (Mus musculus) (UniProt Q9QUQ5); experiment: calcium entry via TRPC4 opening agents – cell-based, HEK293 TRPC4/mu-opioid, Fluo-4 calcium, dose response (AID 434937;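 active means primary screen activator hit with a dose response curve and TRPC4 channel activation at any tested dose; inactive means no activation, no dose response, or not a primary hit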)
[8] = target: Short transient receptor potential channel 4 (Mus musculus) (UniProt Q9QUQ5); experiment: potentiation of DAMGO-evoked TRPC4 calcium signal – cell-based, HEK293 TRPC4/mu-opioid, Fluo-4 calcium, EC20 DAMGO, dose response (AID 434941;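 active means earlier screen potentiator hit that boosts the TRPC4 ion channel at some dose, with a dose response; inactive means no potentiation, no dose response, or not a prior hit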;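 further: calcium entry triggered by an EC20 dose of DAMGO at the co-expressed mu-opioid receptor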)
[9] = target: Short transient receptor potential channel 4 (Mus musculus) (UniProt Q9QUQ5); experiment: block of DAMGO-driven TRPC4 calcium entry – cell-based, HEK293 TRPC4/mu-opioid, Fluo-4 calcium, dose response (AID 434942;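 active means primary screen inhibitor hit that blocks the TRPC4 channel at some tested dose, yielding a dose curve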)
[10] = target: Short transient receptor potential channel 6 (Mus musculus) (UniProt Q61143); experiment: TRPC6 blockade by TRPC4 inhibitor hits – cell-based, HEK293, membrane potential dye, duplicate, selectivity assay for TRPC4 inhibitor project, confirmation (AID 434948;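 active means active in primary screen and both duplicates, each dropping signal beyond three positive-control SD with fluorescence still positive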); conditions: HEK293 TRPC6, membrane potential dye fluorescence, at 10 µM, stimulated with maximal-effect acetylcholine; active compounds read high
[11] = target: Short transient receptor potential channel 6 (Mus musculus) (UniProt Q61143); experiment: TRPC6 opening by TRPC4 activator hits – cell-based, HEK293, membrane potential dye, duplicate, selectivity assay for TRPC4 activator project, confirmation (AID 434950;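 active means membrane potential signal rise above negative control mean plus 3 SD in both duplicates, also active in the earlier TRPC4 screen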); conditions: HEK293 TRPC6, membrane potential fluorescence, at 10 µM; activation: active compounds read high; outcome: activation
[12] = target: Short transient receptor potential channel 6 (Mus musculus) (UniProt Q61143); experiment: positive modulators of mouse TRPC6 channel – HEK293 cells, membrane potential dye, duplicate, selectivity assay for TRPC4 potentiator project, confirmation (AID 434952;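 active means compound raising the membrane signal above positive-control mean plus 3 SD in both repeats, and a primary screen hit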); conditions: HEK293 TRPC6, membrane potential dye fluorescence, at 10 µM, maximal acetylcholine added after compound; active compounds read high
[13] = target: Short transient receptor potential channel 4 (Mus musculus) (UniProt Q9QUQ5); experiment: calcium flux activators in TRPC4/5HT1a cells, counter-screen for TRPC4 activator project, cell-based, second counter screen, HEK293 TRPC4/5HT1a, Fluo-4 (AID 434977;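 active means calcium signal rise above buffer-control mean plus 5 SD in both duplicates, and also a hit in the primary screen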); conditions: Fluo-4 calcium flux, at 10 µM; active compounds read high
[14] = serotonin-gated TRPC4 signal block – cell-based, second counter screen, HEK293 TRPC4/5HT1a, Fluo-4, counter-screen for TRPC4 inhibitor project, confirmation (AID 434978;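 active means primary screen active whose calcium signal fell more than 3 SD beyond the full-serotonin control mean in both duplicate plates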;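 further: serotonin given first at submaximal then at maximal dose after compound preincubation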); conditions: Fluo-4 calcium flux, at 10 µM, serotonin added to trigger calcium flux; active compounds read high
[15] = tested on: TRPC4 (mouse), co-expressed with 5HT1a in HEK293; experiment: enhancement of serotonin-evoked TRPC4 response – cell-based, second counter screen, HEK293 TRPC4/5HT1a, Fluo-4, counter-screen for TRPC4 potentiator project, confirmation (AID 434979;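 active means signal rise over 3 SD above mean of control wells given weak agonist, in both repeats and first screen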); conditions: Fluo-4 calcium flux, at 10 µM, serotonin added at its EC20 dose; active compounds read high
[16] = nonspecific calcium rise without TRPC4 – cell-based, HEK293 mu-opioid receptor line, counter-screen for TRPC4 activator project, confirmation (AID 449723;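 active means hit in primary screen, with calcium signal over 5 SD above buffer well mean in both duplicates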;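 further: counter screen cells carry the mu-opioid receptor alone and lack TRPC4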); conditions: HEK293 mu-opioid cells, Fluo-4 calcium fluorescence, at 10 µM; active compounds read high
[17] = nonspecific potentiation of DAMGO calcium response – cell-based, HEK293 mu-opioid receptor line, counter-screen for TRPC4 allosteric potentiator project, confirmation (AID 449724;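 active means calcium signal rise more than 3 SD above the low-dose agonist control mean, in both duplicate plates and the primary screen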); conditions: HEK293 mu-opioid receptor cells, Fluo-4 calcium flux, at 10 µM, compound added before EC20 DAMGO stimulus; active compounds read high

Chain of Short transient receptor potential channel 4 (Mus musculus) (Q9QUQ5 whole entry, looked up): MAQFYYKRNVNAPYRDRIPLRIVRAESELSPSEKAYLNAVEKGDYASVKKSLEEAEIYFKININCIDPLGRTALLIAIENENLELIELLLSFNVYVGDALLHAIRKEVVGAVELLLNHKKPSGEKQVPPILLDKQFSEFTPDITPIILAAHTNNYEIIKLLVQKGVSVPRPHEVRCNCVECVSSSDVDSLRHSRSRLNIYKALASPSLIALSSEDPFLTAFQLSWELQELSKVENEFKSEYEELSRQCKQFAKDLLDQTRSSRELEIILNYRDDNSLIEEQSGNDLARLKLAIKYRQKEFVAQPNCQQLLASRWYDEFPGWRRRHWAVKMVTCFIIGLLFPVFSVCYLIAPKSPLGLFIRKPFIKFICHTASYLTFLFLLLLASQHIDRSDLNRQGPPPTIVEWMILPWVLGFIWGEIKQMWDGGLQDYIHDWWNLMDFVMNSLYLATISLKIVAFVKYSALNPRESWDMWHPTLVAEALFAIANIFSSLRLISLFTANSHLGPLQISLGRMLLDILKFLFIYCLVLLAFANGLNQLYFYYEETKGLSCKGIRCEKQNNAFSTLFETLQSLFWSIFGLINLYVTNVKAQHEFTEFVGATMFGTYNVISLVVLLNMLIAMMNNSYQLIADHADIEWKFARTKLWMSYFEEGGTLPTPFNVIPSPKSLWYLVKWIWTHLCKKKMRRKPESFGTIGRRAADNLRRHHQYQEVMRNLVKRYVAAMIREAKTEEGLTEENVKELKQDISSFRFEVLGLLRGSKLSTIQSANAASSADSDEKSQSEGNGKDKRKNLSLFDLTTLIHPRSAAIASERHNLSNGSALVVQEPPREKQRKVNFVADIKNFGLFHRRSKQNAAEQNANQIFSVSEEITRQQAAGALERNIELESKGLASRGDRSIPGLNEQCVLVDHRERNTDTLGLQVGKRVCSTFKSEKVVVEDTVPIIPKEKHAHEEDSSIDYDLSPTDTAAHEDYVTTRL
Chain of Short transient receptor potential channel 6 (Mus musculus) (Q61143 whole entry, looked up): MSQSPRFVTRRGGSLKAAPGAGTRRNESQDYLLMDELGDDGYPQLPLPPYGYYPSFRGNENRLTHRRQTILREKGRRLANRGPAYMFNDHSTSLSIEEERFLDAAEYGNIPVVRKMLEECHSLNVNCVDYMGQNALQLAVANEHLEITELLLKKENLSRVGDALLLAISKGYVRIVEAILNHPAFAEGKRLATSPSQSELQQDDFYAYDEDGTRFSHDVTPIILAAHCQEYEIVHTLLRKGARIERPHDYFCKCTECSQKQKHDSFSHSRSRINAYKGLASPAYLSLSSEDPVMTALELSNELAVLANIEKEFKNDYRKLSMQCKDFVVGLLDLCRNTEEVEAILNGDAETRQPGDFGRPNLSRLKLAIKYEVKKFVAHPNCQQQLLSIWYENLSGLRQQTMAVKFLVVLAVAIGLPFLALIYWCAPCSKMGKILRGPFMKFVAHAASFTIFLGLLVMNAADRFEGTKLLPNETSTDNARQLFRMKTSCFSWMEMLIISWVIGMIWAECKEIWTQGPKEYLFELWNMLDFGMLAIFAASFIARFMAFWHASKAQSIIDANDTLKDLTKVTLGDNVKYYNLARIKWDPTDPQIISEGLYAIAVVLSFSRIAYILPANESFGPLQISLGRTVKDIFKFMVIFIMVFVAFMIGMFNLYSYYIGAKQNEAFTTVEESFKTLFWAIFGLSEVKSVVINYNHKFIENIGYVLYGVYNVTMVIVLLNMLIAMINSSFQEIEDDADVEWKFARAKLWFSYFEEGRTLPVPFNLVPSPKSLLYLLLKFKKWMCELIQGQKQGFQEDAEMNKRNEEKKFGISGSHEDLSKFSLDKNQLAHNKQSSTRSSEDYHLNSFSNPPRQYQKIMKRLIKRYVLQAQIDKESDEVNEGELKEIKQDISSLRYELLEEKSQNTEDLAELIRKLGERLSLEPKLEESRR

Compound	outcome [1]	outcome [2]	outcome [3]	outcome [4]	outcome [5]	outcome [6]	outcome [7]	outcome [8]	outcome [9]	outcome [10]	outcome [11]	outcome [12]	outcome [13]	outcome [14]	outcome [15]	outcome [16]	outcome [17]	potentiation [3]	potentiation [4]	potentiation [15]
CCOCCCNCc1ccc(OCc2ccccc2Cl)cc1	inactive	inactive	inactive	inactive	inactive	inactive	inactive	inactive	inactive	inactive	inactive	inactive	inactive	inactive	inactive	inactive	inactive			
CN(CC(=O)Nc1ccc(F)cc1)C(=O)COC(=O)c1ccccc1	inactive	inactive			inactive	inactive	inactive	inactive	inactive	inactive	inactive	inactive	inactive	inactive		inactive	inactive	27% (active)	25% (active)	23.8% (active)
CCOc1cc(O)c(-c2[nH]ncc2-c2nc(C)cs2)cc1CC	inactive	inactive	inactive		inactive	inactive	inactive	inactive	inactive	inactive	inactive	inactive	inactive	inactive		inactive	inactive		21% (active)	20% (active)
CCc1ccc(Nc2n[n+](-c3ccccc3)c(/C=C/c3ccccc3)s2)cc1	inactive	inactive	inactive		inactive	inactive	inactive	inactive	inactive	inactive	inactive	inactive	inactive	inactive		inactive	inactive		14% (active)	14.8% (active)
Cc1cc(S(=O)(=O)N2CCC(N3CCCCC3)CC2)ccc1-n1cnnn1	inactive	inactive			inactive	inactive	inactive	inactive	inactive	inactive	inactive	inactive	inactive	inactive		inactive	inactive	11% (active)	11% (active)	19.1% (active)
Cc1ccc(NC(=O)CN(C)C(=O)CNC(=O)c2sc3ccccc3c2Cl)cc1	inactive	inactive	inactive	inactive	inactive	inactive	inactive	inactive	inactive	inactive	inactive	inactive	inactive	inactive		inactive	inactive			29.5% (active)
O=C(c1ccc([N+](=O)[O-])s1)N1CCCc2ccccc21	inactive	inactive	inactive	inactive	inactive	inactive	inactive	inactive	inactive	inactive	inactive	inactive	inactive	inactive	inactive	inactive	inactive			
CC(=O)Cc1nsc(NC(=O)c2csc3c2CCCC3)n1	inactive	inactive	inactive	inactive	inactive	inactive	inactive	inactive	inactive	inactive	inactive	inactive	inactive	inactive	inactive	inactive	inactive			
